F508del corr = correctors of CFTR F508del function in bronchial epithelial cells; activity (quench increase), % at 7.58 µM; CFBE cells, YFP halide quenching; stimulated with forskolin plus potentiator P3; % fluorescence drop versus neutral controls; actives 0.36% (n = 350,000);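 active = mean added fluorescence quench of at least 8% versus neutral control, with both replicates also reaching 8%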;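 note: cells transiently co-express mutant CFTR-F508del with the halide-sensitive YFP; corrector assay measuring rescue of mutant channel to the surface after 24 h compound exposure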
ERAP1 inh = blocks human ERAP1 aminopeptidase activity | Q9NZ08 | recombinant ERAP1, Leu-AMC fluorescence, 60 min | inhibition, % at 10.7 µM | actives 0.15% (n = 340,000);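 active = mean replicate inhibition of at least 30%, or all replicates individually reaching that 30% level; inactive = mean below 30% and not every replicate reaching it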;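 note: 0% = neutral control wells and 100% = L-leucinethiol positive control wells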
Ecoli rRNA inh = inhibitors of bacterial rRNA selective over humanized ribosomes; E. coli WT GFP vs humanized-ribosome RFP mutants, fluorescence, 24 h; active compounds read low; DMSO median 0, no signal -100; GFP signal change (wild-type ribosome), % (concentration not given with the values); actives 1.6% (n = 350,000); AID 720706;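 active = significant combined selectivity score with lowered wild-type GFP, culture density cut under 30%, mutant RFP and density less affected; inactive = any of these conditions unmet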
PvdQ inh = P. aeruginosa PvdQ acylase inhibition; purified PvdQ acylase, fluorescence plate reader; inhibition, % at 10 µM; actives 0.063% (n = 340,000); in the data active = inhibition above about 30%, passing the limit was not always enough;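 note: 0% = vehicle neutral wells and 100% = reference inhibitor wells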
ARNT-TACC3 inh = disrupts binding between human ARNT and TACC3. Q9Y6A5. inhibition, % at 9.99 µM. AlphaScreen His-ARNT PAS-B/GST-TACC3 binding, luminescence; TACC3 fragment carries E629A point mutation. actives 0.66% (n = 390,000). AID 623870;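 active = mean inhibition of replicates at least 50% and at least half of replicates each reaching 50%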;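 note: 0% = complete ARNT plus TACC3 wells and 100% = ARNT alone without TACC3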
* hit, by the source's call; nt = not tested or not shown. Sampled rows, rich in hits. Any-hit rate of the full collection: about 2.1%.

SMILES	F508del corr	ERAP1 inh	Ecoli rRNA inh	PvdQ inh	ARNT-TACC3 inh
N#CC(CO)(Cc1ccc(OC(F)F)cc1)c1nc2ccccc2[nH]1 (stereo not given)	nt	-4	-21*	-1	2
Cc1ccc(NCCN(C)C)c2c(=O)c3cc(O)ccc3sc12	1	64*	-56	-6	27
O=S(=O)(c1ccccc1)N1C[C@@H]2[C@H](c3ccccc31)[C@H](CO)N2Cc1ccc2c(c1)OCO2	1	5	-12	nt	-3
COc1ccc(C(=O)CSc2nnc(CNC(=O)c3ccc(S(=O)(=O)N(C)C)cc3)o2)cc1	3	2	0	-5	-3
Cc1ccc(C2C(C#N)=C3N=C(N)c4ccccc4N3C3=C2C(=O)CCC3)cc1 (stereo not given)	2	-2	-31	11	13
Cc1cc(NCc2ccccn2)n2ncc(-c3ccccc3)c2n1	8.5*	6	-38*	-26	-24
C[C@H](CO)N1C[C@H](C)[C@@H](CN(C)C(=O)Nc2cccc3ccccc23)Oc2ccc(NC(=O)Cc3cn(C)c4ccccc34)cc2C1=O	4	4	1	nt	-2
Cc1ccc(NC(=O)/C(=C\c2ccc([N+](=O)[O-])cc2)NC(=O)c2ccccc2)cc1	nt	nt	nt	-12	-6
CC(=O)Nc1ccc2c(c1)C(=O)N(C)[C@@H]1CC[C@@H](CC(=O)N3CCc4ccccc4C3)O[C@H]1CO2	-1	nt	-2	nt	3
CC(C)(C)C1CCC2(CC1)SCC(=O)N2c1ccccc1 (stereo not given)	-2	-3	4	-12	-3
CC(C)NC(=O)Nc1ccc2c(c1)C(=O)N([C@@H](C)CO)C[C@@H](C)[C@@H](CN(C)Cc1ccc(Cl)c(Cl)c1)O2	-2	2	-10	nt	35
CC(=O)OC[C@H]1O[C@@H](Sc2cccc3cccnc23)[C@H](OC(C)=O)[C@@H](OC(C)=O)[C@@H]1OC(C)=O	nt	nt	nt	10	10
C[C@H](CO)N1C[C@H](C)[C@@H](CN(C)Cc2cccc(F)c2)Oc2ncc(C3=CCCCC3)cc2C1=O	-3	3	-9	nt	1
CCOc1ccc(NC(=O)CSc2ccc3nnc(-c4ccccn4)n3n2)cc1	0	5	6	-19	11
COc1cc(-c2nccc3cc4c(cc23)OCO4)cc(OC)c1OC	9.2*	-1	-11	-10	-2
CCSc1cc(C)nc2c(-c3ccccc3)c(C)nn12	nt	nt	nt	5	3
CCOc1ccc(N=Cc2c(C)[nH]n(-c3nc4ccccc4[nH]3)c2=O)cc1	nt	0	17	3	72*
COc1cccc(CN2c3ccc(Br)cc3C(=O)CS2(=O)=O)c1	-3	2	-37*	-20	3
Cc1ccc(-c2c[n+](CC(=O)Nc3nc(-c4ccccc4)cs3)c3n2CCC3)cc1	-1	4	-47*	-13	5
CN(CC(=O)Nc1cccc(S(=O)(=O)N2CCCC2)c1)CC(=O)Nc1ccc(F)c(F)c1F	19*	0	-24	10	nt
O=C(NCC[C@@H]1CC[C@@H](NS(=O)(=O)c2ccc(F)cc2)[C@H](CO)O1)Nc1ccc(F)cc1	-1	1	-7	nt	11
O=C(NCC1CC1)[C@@H]1[C@@H](CO)[C@@H]2Cn3c(ccc(/C=C/c4ccccc4)c3=O)[C@H]1N2C(=O)C1CC1	-2	-374	-5	nt	-16
CCC1Nc2ncnc(N3CCc4ccccc4C3)c2N(Cc2ccc(Cl)cc2)C1=O (stereo not given)	1	-3	-17*	2	20
COc1cccc(CN2[C@@H](CO)[C@@H]3c4ccccc4N(C(=O)c4ccncc4)C[C@@H]32)c1	-1	-2	-1	nt	4
CNC(=S)N/N=C/c1cc(Br)cc(Br)c1O	nt	nt	nt	-14	48*
SMILES	F508del corr	ERAP1 inh	Ecoli rRNA inh	PvdQ inh	ARNT-TACC3 inh
COC(=O)c1ccc2nc(-c3ccco3)c(Cc3cccc(F)c3)n2c1	1	-1	9	nt	nt
O=C(Nc1cccnc1)c1cc(-c2ccccc2)on1	nt	nt	nt	-19	-3
CN(C)c1ccc(C(O)P(=O)(OC2CCCCC2)OC2CCCCC2)cc1 (stereo not given)	-1	7	-34*	-9	4
Cc1noc(C)c1S(=O)(=O)Nc1ccc2c(c1)C(=O)N([C@@H](C)CO)C[C@@H](C)[C@H](CN(C)S(=O)(=O)c1c(C)noc1C)OCCCC[C@@H](C)O2	-1	2	0	nt	-2
C[C@@H]1CCCCO[C@H](CN(C)C(=O)C2CCCCC2)[C@@H](C)CN([C@@H](C)CO)C(=O)c2cc(NC(=O)Nc3ccc(C(F)(F)F)cc3)ccc2O1	3	1	-2	nt	1
Cc1ccc(S(=O)(=O)N2CCN(C(=O)COC(=O)/C=C/c3ccc(Cl)cc3)CC2)c(C)c1	17*	4	11	-3	nt
O=C(COC(=O)c1ccco1)Nc1nnc(-c2ccccc2)o1	0	1	-3	10	60*
C[C@@H]1CN([C@H](C)CO)C(=O)c2cccc(NS(=O)(=O)c3ccccc3)c2O[C@H]1CN(C)C(=O)Nc1ccc(C(F)(F)F)cc1	-1	-3	-8	nt	-6
C/C=C/c1cnc2c(c1)C(=O)N([C@@H](C)CO)C[C@H](C)[C@@H](CN(C)Cc1ccc3c(c1)OCO3)O2	-3	3	4	nt	10
O=C(CNC(=S)N(Cc1ccccc1)Cc1ccccc1F)NCc1ccc(Cl)cc1	2	4	-27*	-13	-5
CCc1ccc(NC(=O)N(CCCN2CCOCC2)C(C)c2cc3cccc(OC)c3o2)cc1 (stereo not given)	nt	2	-22*	-13	4
Cc1cccc(C)c1OCC(O)CN1CCN(c2ccccc2)CC1 (stereo not given)	5	-2	-29*	-7	-4
COc1cccc2c1C(=N)c1c(O)c3c(c(O)c1C2=O)CC(O)(C(C)=O)CC3OC1CC(N)C(O)C(C)O1 (stereo not given)	nt	nt	nt	-9	49*
CO[C@H]1CN(C)C(=O)c2cc(NC(=O)Cc3ccccc3)ccc2OC[C@H](C)N(C)C[C@@H]1C	nt	1	0	nt	-5
O=C(O)CCC(=O)Nc1ccc(-c2csc(Nc3cccc4ccccc34)n2)cc1	-1	1	-14	1	8.8*
CCN(Cc1ccccc1)S(=O)(=O)c1ccc2c(c1)NC(=O)CS2	-1	6	-35*	-13	2
O=C(N/N=C/c1cc([N+](=O)[O-])ccc1O)c1cccc(N2CCCC2=O)c1	2	5	11	-17	78*
Cn1c(=O)c(/C=C/c2ccccc2)nc2ccccc21	nt	nt	nt	0	-1
Cc1cc(C)c(COCc2cc(/C=N/O)c(C)cc2C)cc1/C=N/O	0	-5	-36*	-7	0
Cc1ccc(C)c(NC(=S)N2CCC(c3nc4ccccc4s3)CC2)c1	-2	-3	-35*	-5	4
CCCC(=O)Nc1ccc2c(c1)C(=O)N(C)C[C@@H](OC)[C@@H](C)CN(CC1CCOCC1)[C@H](C)CO2	3	nt	0	nt	nt
COc1cc2c(c(OC)c1OC)-c1ccc(N(C)CC(OC)OC)c(=O)cc1[C@@H](NC(C)=O)CC2	4	6	15	-4	nt
Cc1ccc(S(=O)(=O)N(C)C[C@H]2Oc3ccc(NC(=O)CCN4CCOCC4)cc3CC(=O)N([C@H](C)CO)C[C@H]2C)cc1	2	-1	3	nt	-1

Source: PubChem BioAssay (Broad Institute)
